Screen size: about 5,500 compounds; about 2,000 (36%) were called active. About 18% were inconclusive and are not listed. No stated cut-off is given here; in the data, active means normalized growth mostly below about 0.91 (no sharp cut-off); inconclusive means no clear call, values can overlap the other calls; inactive means mostly above about 0.92. Some of the results follow.
Experiment: chemical genetic growth profiling, strain panel (AID 1159580);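 further: tested at 20 µM; growth read once vehicle control cultures reached saturation at 30 °C; 1 = growth at the plate median or of vehicle wells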
Conditions: growth OD

Measured: normalized growth

O=C1OC(c2ccc(O)cc2)(c2ccc(O)cc2)c2ccccc21
inactive: S. cerevisiae deletion strains, locus YJR043C, strain POL32, stronger effect = lower value 0.991 | S. cerevisiae deletion strains, locus YJR066W, strain TOR1, stronger effect = lower value 0.937 | S. cerevisiae deletion strains, locus YKL009W, strain mrt4, stronger effect = lower value 0.979 | S. cerevisiae deletion strains, locus YKL068W, stronger effect = lower value 0.991 | S. cerevisiae deletion strains, locus YKL085W, strain MDH1 (second series), stronger effect = lower value 0.975 | S. cerevisiae deletion strains, locus YKL085W, strain MDH1, stronger effect = lower value 0.975 | S. cerevisiae deletion strains, locus YKL160W, strain elf1, stronger effect = lower value 0.97 | S. cerevisiae deletion strains, locus YKL190W, strain CNB1, stronger effect = lower value 0.994 | S. cerevisiae deletion strains, locus YKR001C, strain vps1, stronger effect = lower value 0.993 | S. cerevisiae deletion strains, locus YKR091W, strain srl3, stronger effect = lower value 0.989 | S. cerevisiae deletion strains, locus YLL001W, strain dnm1, stronger effect = lower value 0.964 | S. cerevisiae deletion strains, locus YLL026W, stronger effect = lower value 0.973 | S. cerevisiae deletion strains, locus YLL041C, strain sdh2, stronger effect = lower value 0.979 | S. cerevisiae deletion strains, locus YLR027C, strain aat2, stronger effect = lower value 0.983 | S. cerevisiae deletion strains, locus YLR039C, strain RIC1, stronger effect = lower value 0.96 | S. cerevisiae deletion strains, locus YLR058C, strain SHM2, stronger effect = lower value 0.995 | S. cerevisiae deletion strains, locus YLR102C, strain apc9, stronger effect = lower value 0.978 | S. cerevisiae deletion strains, locus YLR113W, strain HOG1, stronger effect = lower value 0.974 | S. cerevisiae deletion strains, locus YLR221C, strain rsa3, stronger effect = lower value 1.01 | S. cerevisiae deletion strains, locus YLR258W, strain gsy2, stronger effect = lower value 0.973 | S. cerevisiae deletion strains, locus YLR262C, strain YPT6 (second series), stronger effect = lower value 0.995 | S. cerevisiae deletion strains, locus YLR262C, strain YPT6, stronger effect = lower value 0.946 | S. cerevisiae deletion strains, locus YLR268W, strain sec22, stronger effect = lower value 0.916 | S. cerevisiae deletion strains, locus YLR320W, strain mms22, stronger effect = lower value 1 | S. cerevisiae deletion strains, locus YLR330W, strain CHS5, stronger effect = lower value 0.982 | S. cerevisiae deletion strains, locus YLR342W, strain FKS1 (second series), stronger effect = lower value 0.998 | S. cerevisiae deletion strains, locus YLR342W, strain FKS1, stronger effect = lower value 0.994 | S. cerevisiae deletion strains, locus YLR357W, strain rsc2, stronger effect = lower value 0.949 | S. cerevisiae deletion strains, locus YLR370C, strain arc18, stronger effect = lower value 0.989 | S. cerevisiae deletion strains, locus YLR371W, strain rom2, stronger effect = lower value 0.948 | S. cerevisiae deletion strains, locus YLR384C, strain iki3, stronger effect = lower value 0.981 | S. cerevisiae deletion strains, locus YML016C, strain PPZ1, stronger effect = lower value 1 | S. cerevisiae deletion strains, locus YML032C, strain rad52, stronger effect = lower value 0.956 | S. cerevisiae deletion strains, locus YML120C, strain ndi1, stronger effect = lower value 0.977 | S. cerevisiae deletion strains, locus YML124C, strain tub3, stronger effect = lower value 0.978 | S. cerevisiae deletion strains, locus YMR058W, strain fet3, stronger effect = lower value 0.966 | S. cerevisiae deletion strains, locus YMR078C, strain ctf18, stronger effect = lower value 0.968 | S. cerevisiae deletion strains, locus YMR125W, strain sto1, stronger effect = lower value 0.962 | S. cerevisiae deletion strains, locus YMR129W, stronger effect = lower value 0.987 | S. cerevisiae deletion strains, locus YMR205C, strain PFK2, stronger effect = lower value 0.971 | S. cerevisiae deletion strains, locus YMR223W, strain ubp8, stronger effect = lower value 0.997 | S. cerevisiae deletion strains, locus YMR231W, strain pep5, stronger effect = lower value 0.992 | S. cerevisiae deletion strains, locus YMR307W, strain GAS1, stronger effect = lower value 0.909 | S. cerevisiae deletion strains, locus YNL067W, strain RPL9B, stronger effect = lower value 0.987 | S. cerevisiae deletion strains, locus YNL071W, strain lat1, stronger effect = lower value 0.95 | S. cerevisiae deletion strains, locus YNL153C, strain GIM3, stronger effect = lower value 1 | S. cerevisiae deletion strains, locus YNL183C, strain NPR1, stronger effect = lower value 0.956 | S. cerevisiae deletion strains, locus YNL209W, strain ssb2, stronger effect = lower value 0.99 | S. cerevisiae deletion strains, locus YNL233W, strain BNI4, stronger effect = lower value 0.981 | S. cerevisiae deletion strains, locus YNL250W, strain rad50, stronger effect = lower value 0.99 | S. cerevisiae deletion strains, locus YNL271C, strain bni1, stronger effect = lower value 0.988 | S. cerevisiae deletion strains, locus YNL298W, strain CLA4, stronger effect = lower value 0.99 | S. cerevisiae deletion strains, locus YNL307C, strain MCK1, stronger effect = lower value 0.937 | S. cerevisiae deletion strains, locus YNL322C, strain KRE1 (second series), stronger effect = lower value 0.991 | S. cerevisiae deletion strains, locus YNL322C, strain KRE1, stronger effect = lower value 0.994 | S. cerevisiae deletion strains, locus YNR049C, strain mso1, stronger effect = lower value 0.99 | S. cerevisiae deletion strains, locus YNR052C, strain pop2, stronger effect = lower value 0.969 | S. cerevisiae deletion strains, locus YOL006C, strain TOP1, stronger effect = lower value 0.952 | S. cerevisiae deletion strains, locus YOL012C, strain htz1 0.612 | S. cerevisiae deletion strains, locus YOL147C, strain pex11, stronger effect = lower value 0.981 | S. cerevisiae deletion strains, locus YOR001W, strain rrp6, stronger effect = lower value 0.973 | S. cerevisiae deletion strains, locus YOR061W, strain CKA2, stronger effect = lower value 1 | S. cerevisiae deletion strains, locus YOR069W, strain VPS5, stronger effect = lower value 0.988 | S. cerevisiae deletion strains, locus YOR070C, strain gyp1, stronger effect = lower value 0.991 | S. cerevisiae deletion strains, locus YOR080W, strain dia2, stronger effect = lower value 0.981 | S. cerevisiae deletion strains, locus YOR083W, strain WHI5, stronger effect = lower value 0.983 | S. cerevisiae deletion strains, locus YOR106W, strain vam3, stronger effect = lower value 0.944 | S. cerevisiae deletion strains, locus YOR136W, strain idh2, stronger effect = lower value 0.983 | S. cerevisiae deletion strains, locus YOR144C, strain elg1, stronger effect = lower value 0.987 | S. cerevisiae deletion strains, locus YOR184W, strain ser1, stronger effect = lower value 0.939 | S. cerevisiae deletion strains, locus YOR231W, strain MKK1, stronger effect = lower value 0.974 | S. cerevisiae deletion strains, locus YOR265W, strain rbl2, stronger effect = lower value 0.995 | S. cerevisiae deletion strains, locus YOR270C, strain vph1, stronger effect = lower value 0.89 | S. cerevisiae deletion strains, locus YOR290C, strain snf2, stronger effect = lower value 0.965 | S. cerevisiae deletion strains, locus YOR316C, strain cot1, stronger effect = lower value 0.968 | S. cerevisiae deletion strains, locus YPL051W, strain arl3, stronger effect = lower value 1 | S. cerevisiae deletion strains, locus YPL078C, strain atp4, stronger effect = lower value 0.952 | S. cerevisiae deletion strains, locus YPL106C, strain sse1, stronger effect = lower value 1.01 | S. cerevisiae deletion strains, locus YPL240C, strain hsp82, stronger effect = lower value 0.982 | S. cerevisiae deletion strains, locus YPL241C, strain CIN2, stronger effect = lower value 0.989 | S. cerevisiae deletion strains, locus YPL256C, strain CLN2, stronger effect = lower value 0.965 | S. cerevisiae deletion strains, locus YPR119W, strain clb2, stronger effect = lower value 0.98 | S. cerevisiae deletion strains, locus YPR141C, strain kar3, stronger effect = lower value 0.998 | S. cerevisiae deletion strains, locus YPR163C, strain tif3, stronger effect = lower value 0.965 | S. cerevisiae deletion strains, locus YPR167C, strain met16, stronger effect = lower value 0.972 | S. cerevisiae deletion strains, strain wtn01, stronger effect = lower value 0.954 | S. cerevisiae strains, strain wild type, stronger effect = lower value 0.998
active: S. cerevisiae deletion strains, locus YLR418C, strain cdc73, stronger effect = lower value 0.835

Reference: PubChem BioAssay AID1159580 (chemical genetic matrix, 2015)
